# Measured values reported in PubChem BioAssay.
# Active and inactive are the calls of the source.
# Columns and labels:
# [1] = test system: Plasmodium falciparum Sir2 (PF13_0152, Sir2A); assay: pfSir2 binders on small-molecule microarrays, primary screen, biochemical, small-molecule microarray, 635 nm fluorescence (AID 1098); conditions: small-molecule microarray binding, fluorescence 635 nm; higher = more signal;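 further: score merges spot fluorescence intensity with its signal-to-noise ratio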
# [2] = small-molecule microarray binders of probe aDKK1, primary screen, biochemical, biotinylated probe, 635/667 nm fluorescence (AID 1099); conditions: higher = more signal;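 further: score merges 667nm spot fluorescence with signal to noise across triplicate slides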
# [3] = small-molecule microarray binders of probe aCHRDL2, primary screen, biochemical, biotinylated probe, 635/667 nm fluorescence (AID 1100); conditions: higher = more signal
# [4] = splicing luciferase reporter signal modulators, primary screen, spliceosome inhibition project, cell-based, HEK293, splice +/- reporter (AID 1101); conditions: luminescence, 24 h, higher = more signal, called active from +8 up or from −8 down;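 further: HEK293 cells carrying a splicing-competent luciferase reporter gene; test concentration not given here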
# [5] = biological target: Fibroblast growth factor 10 (Homo sapiens) (UniProt O15520); assay: FGF10 binders on small-molecule microarrays, primary screen, biochemical, small-molecule microarray, 635 nm fluorescence (AID 1102); conditions: FGF10 binding, fluorescence 635 nm, higher = more signal
# [6] = test system: glycogen synthase kinase-3 (GSK3A per assay name; protocol says GSK3B); assay: GSK3 binders on small-molecule microarrays, primary screen, biochemical, small-molecule microarray, 635 nm fluorescence, GSK3A (AID 1103); conditions: small-molecule microarray binding, fluorescence 635 nm; higher = more signal; further: the record names both GSK3A and GSK3B
# [7] = biological target: Epidermal growth factor receptor (Homo sapiens) (UniProt P00533); assay: EGFR binders on small-molecule microarrays, primary screen, biochemical, small-molecule microarray, 635 nm fluorescence (AID 1104); conditions: EGFR binding, higher = more signal;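 further: score merges 667 nm emission intensity with spot signal to noise over triplicate slides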
# [8] = biological target: Follistatin-related protein 3 (Homo sapiens) (UniProt O95633); assay: FSTL3 binders on small-molecule microarrays, primary screen, biochemical, small-molecule microarray, 635 nm fluorescence (AID 1105); conditions: FSTL3 binding, higher = more signal;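 further: score merges emission near 667 nm and signal to noise per printed spot across three slides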
# [9] = biological target: Dickkopf-related protein 1 (Homo sapiens) (UniProt O94907); assay: DKK1 binders on small-molecule microarrays, primary screen, biochemical, small-molecule microarray, 635 nm fluorescence scan (AID 1106); conditions: DKK1 binding, higher = more signal;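 further: score merges emission near 667 nm with signal to noise over three replicate slides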
# [10] = test system: Inhibin beta A chain (activin A); assay: INHBA (activin A) binders on microarrays, primary screen, biochemical, small-molecule microarray, 635 nm fluorescence scan (AID 1107); conditions: small-molecule microarray binding, higher = more signal;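 further: mouse activin A protein probed at 4.33 µg/mL on printed slides; score merges bound-protein fluorescence near 667 nm with spot signal-to-noise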
# [11] = test system: Human papillomavirus type 1a protein E7 (residues 44-93); assay: HPV1a E7 fragment binders on microarrays, primary screen, biochemical, small-molecule microarray, residues 44-93, 635 nm fluorescence (AID 1108); conditions: small-molecule microarray binding, fluorescence 635 nm; higher = more signal;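 further: E7 fragment applied at 1 µg/mL in TBST for 1 h at 4 C; score combines spot fluorescence with its signal to noise ratio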
# [12] = modulators of HCV replicon luciferase signal, primary screen, HCV replication inhibitor project, Huh7 cells, luciferase reporter (AID 1109); conditions: 48 h, higher = more signal;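 further: huh7 hepatoma cells harbouring a luciferase neomycin HCV replicon reporter; luciferase luminescence as measure of HCV replicon replication; test concentration not given here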
# [13] = biological target: Left-right determination factor 2 (Homo sapiens) (UniProt O00292); assay: LEFTY2 binders on small-molecule microarrays, primary screen, biochemical, small-molecule microarray, 635 nm fluorescence scan (AID 1110); conditions: LEFTY2 binding, higher = more signal
# [14] = biological target: Calmodulin-1 (Homo sapiens) (UniProt P0DP23); assay: CALM1 binders on microarrays, EGTA buffer, profiling panel, biochemical, small-molecule microarray, Cy5-labelled CALM1 (AID 1111); conditions: Cy5-CALM1 binding fluorescence, higher = more signal;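 further: labelled calmodulin applied in Tris saline Tween buffer holding calcium plus EGTA and DTT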
# [15] = biological target: Calmodulin-1 (Homo sapiens) (UniProt P0DP23); assay: calcium-bound CALM1 binders on microarrays, profiling panel, artefact control for SMM control-protein annotation, biochemical, small-molecule microarray, Cy5-labelled CALM1, plus calcium (AID 1112); conditions: Cy5-CALM1 binding fluorescence, higher = more signal;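 further: score merges spot fluorescence with signal to noise from triplicate slides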
# [16] = small-molecule microarray binders of probe aWnt5a, primary screen, biochemical, biotinylated probe, 635/667 nm fluorescence (AID 1113); conditions: higher = more signal;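 further: score merges 667 nm fluorescence intensity with signal-to-noise per printed feature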
# [17] = small-molecule microarray binders of probe aShh, primary screen, biochemical, biotinylated probe, 635/667 nm fluorescence (AID 1114); conditions: higher = more signal;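 further: probe is biotin-labelled aShh protein from a stem cell growth factor screen; measures binding of labelled protein to compounds printed on the slide; score merges feature fluorescence at 667 nm with signal-to-noise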
# [18] = small-molecule microarray binders of probe aNog, primary screen, biochemical, biotinylated probe, 635/667 nm fluorescence (AID 1115); conditions: higher = more signal;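 further: probe is biotinylated aNog protein used at 0.15 µg/mL for 1 h at 4 C; z-score combines 667 nm fluorescence of each spot with its signal to noise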
# [19] = biological target: Torsin-1A-interacting protein 1 (Homo sapiens) (UniProt Q5JTV8); assay: LAP1 binders from COS7 cell lysate, primary screen, small-molecule microarray, 635/667 nm fluorescence (AID 1116); conditions: COS7-hLAP1 lysate binding, 635 nm fluorescence, higher = more signal
# [20] = biological target: Alpha-bungarotoxin (Bungarus multicinctus) (UniProt P60615); assay: alpha-bungarotoxin binders on microarray, profiling panel, artefact control for SMM control protein annotation, biochemical, small-molecule microarray, Alexa647 label, 635/667 nm fluorescence (AID 1117); conditions: alpha-BTX-A647 binding fluorescence, higher = more signal
# Sequence of Alpha-bungarotoxin (Bungarus multicinctus) (P60615 whole entry, looked up): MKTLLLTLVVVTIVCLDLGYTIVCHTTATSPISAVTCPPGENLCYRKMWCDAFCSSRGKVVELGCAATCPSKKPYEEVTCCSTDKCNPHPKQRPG
# Sequence of Left-right determination factor 2 (Homo sapiens) (O00292 whole entry, looked up): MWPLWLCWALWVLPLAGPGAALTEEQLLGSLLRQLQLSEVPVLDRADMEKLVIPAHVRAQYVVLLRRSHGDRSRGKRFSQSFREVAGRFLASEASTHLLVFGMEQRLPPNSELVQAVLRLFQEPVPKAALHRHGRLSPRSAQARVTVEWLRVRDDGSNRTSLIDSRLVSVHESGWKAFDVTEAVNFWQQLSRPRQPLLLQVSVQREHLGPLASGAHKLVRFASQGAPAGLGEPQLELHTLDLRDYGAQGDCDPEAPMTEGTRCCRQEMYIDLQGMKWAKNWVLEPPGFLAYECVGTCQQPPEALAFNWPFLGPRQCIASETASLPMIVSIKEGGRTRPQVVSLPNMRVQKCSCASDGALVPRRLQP
# Sequence of Dickkopf-related protein 1 (Homo sapiens) (O94907 whole entry, looked up): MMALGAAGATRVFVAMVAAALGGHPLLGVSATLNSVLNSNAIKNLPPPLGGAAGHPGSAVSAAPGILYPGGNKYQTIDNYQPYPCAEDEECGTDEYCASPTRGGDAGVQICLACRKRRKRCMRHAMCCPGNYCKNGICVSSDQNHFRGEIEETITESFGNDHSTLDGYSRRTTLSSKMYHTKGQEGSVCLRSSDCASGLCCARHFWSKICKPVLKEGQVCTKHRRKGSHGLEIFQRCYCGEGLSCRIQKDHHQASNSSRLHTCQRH
# Sequence of Fibroblast growth factor 10 (Homo sapiens) (O15520 whole entry, looked up): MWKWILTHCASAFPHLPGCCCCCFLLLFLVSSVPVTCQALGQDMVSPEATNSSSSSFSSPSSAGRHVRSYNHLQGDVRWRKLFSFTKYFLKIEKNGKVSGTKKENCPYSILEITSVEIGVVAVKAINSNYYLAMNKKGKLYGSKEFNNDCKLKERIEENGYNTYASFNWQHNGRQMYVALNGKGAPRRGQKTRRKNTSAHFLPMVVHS
# Sequence of Torsin-1A-interacting protein 1 (Homo sapiens) (Q5JTV8 whole entry, looked up): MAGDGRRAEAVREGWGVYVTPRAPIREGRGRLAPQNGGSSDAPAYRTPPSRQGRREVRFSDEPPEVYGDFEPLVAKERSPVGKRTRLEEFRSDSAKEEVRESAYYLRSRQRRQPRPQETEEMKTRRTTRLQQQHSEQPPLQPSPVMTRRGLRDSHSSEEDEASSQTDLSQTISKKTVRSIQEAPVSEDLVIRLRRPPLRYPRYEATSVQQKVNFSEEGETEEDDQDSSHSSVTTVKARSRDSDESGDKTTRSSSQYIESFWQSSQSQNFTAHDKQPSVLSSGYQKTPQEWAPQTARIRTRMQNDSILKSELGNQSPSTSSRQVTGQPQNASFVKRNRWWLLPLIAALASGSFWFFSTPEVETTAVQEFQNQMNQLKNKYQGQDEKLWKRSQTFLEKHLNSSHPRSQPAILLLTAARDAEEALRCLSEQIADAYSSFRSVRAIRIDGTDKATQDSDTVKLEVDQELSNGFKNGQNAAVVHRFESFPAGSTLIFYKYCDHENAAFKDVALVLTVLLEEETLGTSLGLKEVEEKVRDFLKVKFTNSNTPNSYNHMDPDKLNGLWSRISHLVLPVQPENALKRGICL
# Sequence of Follistatin-related protein 3 (Homo sapiens) (O95633 whole entry, looked up): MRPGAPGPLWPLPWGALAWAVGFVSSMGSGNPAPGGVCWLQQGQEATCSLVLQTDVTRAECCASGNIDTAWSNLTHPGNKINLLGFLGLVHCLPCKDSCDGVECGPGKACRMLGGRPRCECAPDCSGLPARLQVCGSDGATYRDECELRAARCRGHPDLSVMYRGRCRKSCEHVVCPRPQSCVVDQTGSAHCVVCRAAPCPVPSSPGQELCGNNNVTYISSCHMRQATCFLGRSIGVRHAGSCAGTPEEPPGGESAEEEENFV
# Sequence of Epidermal growth factor receptor (Homo sapiens) (P00533 whole entry, looked up): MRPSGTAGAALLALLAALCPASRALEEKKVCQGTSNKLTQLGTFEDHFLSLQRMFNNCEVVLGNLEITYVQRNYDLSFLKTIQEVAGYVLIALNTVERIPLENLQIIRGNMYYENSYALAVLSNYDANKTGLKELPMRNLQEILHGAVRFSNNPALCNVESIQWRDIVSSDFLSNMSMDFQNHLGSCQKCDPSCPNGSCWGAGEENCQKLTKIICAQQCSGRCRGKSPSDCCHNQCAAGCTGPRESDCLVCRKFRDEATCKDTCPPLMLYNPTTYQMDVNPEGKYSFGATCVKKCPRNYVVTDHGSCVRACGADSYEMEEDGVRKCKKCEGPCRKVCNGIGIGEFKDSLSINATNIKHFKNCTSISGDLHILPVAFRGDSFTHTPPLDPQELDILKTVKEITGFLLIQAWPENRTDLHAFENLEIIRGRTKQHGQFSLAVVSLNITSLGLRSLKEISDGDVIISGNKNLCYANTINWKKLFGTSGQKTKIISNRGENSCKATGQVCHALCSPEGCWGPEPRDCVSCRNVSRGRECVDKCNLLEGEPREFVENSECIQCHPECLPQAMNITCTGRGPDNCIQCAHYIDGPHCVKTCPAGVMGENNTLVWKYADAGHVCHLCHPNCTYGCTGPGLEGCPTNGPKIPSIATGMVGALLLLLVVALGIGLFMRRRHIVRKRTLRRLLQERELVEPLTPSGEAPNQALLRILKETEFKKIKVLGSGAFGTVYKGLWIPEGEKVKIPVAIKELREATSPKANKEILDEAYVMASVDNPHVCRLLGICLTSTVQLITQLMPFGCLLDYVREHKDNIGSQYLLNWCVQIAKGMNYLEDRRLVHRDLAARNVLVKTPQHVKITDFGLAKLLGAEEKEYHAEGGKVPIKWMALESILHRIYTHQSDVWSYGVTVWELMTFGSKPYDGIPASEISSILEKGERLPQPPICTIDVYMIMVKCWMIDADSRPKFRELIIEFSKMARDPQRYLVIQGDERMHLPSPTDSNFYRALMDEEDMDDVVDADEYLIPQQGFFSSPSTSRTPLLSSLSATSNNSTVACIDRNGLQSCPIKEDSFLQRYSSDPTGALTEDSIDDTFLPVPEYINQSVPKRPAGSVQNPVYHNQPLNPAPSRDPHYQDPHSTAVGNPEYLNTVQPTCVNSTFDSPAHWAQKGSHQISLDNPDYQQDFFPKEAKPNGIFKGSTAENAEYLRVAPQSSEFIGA
SMILES,composite z-score [1],composite z-score [2],composite z-score [3],z-score [4],composite z-score [5],composite z-score [6],composite z-score [7],composite z-score [8],composite z-score [9],composite z-score [10],composite z-score [11],z-score [12],composite z-score [13],composite z-score [14],composite z-score [15],composite z-score [16],composite z-score [17],composite z-score [18],composite z-score [19],composite z-score [20]
C=CCOC(=O)[C@@H]1[C@H]2C(=O)O[C@H](c3ccccc3)[C@H](c3ccccc3)N2[C@H](c2ccc(OCCOC(=O)[C@@H]3C[C@@H]4C(=O)N[C@@H](CC(C)C)C(=O)N4[C@@H]3c3ccc(O)cc3)cc2)[C@@]12C(=O)Nc1ccc(I)cc12,1.03,-0.228,-0.355,-0.771 (inactive),1.37,1.28,0.817,1.42,1.14,0.79,1.39,-0.432,1.26,0.751,0.289,-0.263,-0.0793,1.12,-0.107,1.44
CCOC(=O)C1=C[C@@H](C(C)(C)C)N(S(=O)(=O)c2ccc(C)cc2)[C@H]1c1ccc(OC)cc1,0.463,0.305,-0.0462,-1.5 (inactive),0.998,1.29,0.902,1.27,0.33,0.318,1.34,-2.36,0.535,1.49,0.577,0.0279,0.216,-0.397,1.97,1.14
O=C1C2C=CC(C(O)C3CCCCC3)N(Nc3ccccc3F)C2C(=O)N1c1ccccc1 (stereo not given),1.12,1.15,0.95,-0.505 (inactive),0.873,1.29,0.157,1.08,-0.498,1.1,1.45,-1.49,0.135,2.06,1,0.0993,-0.0054,-0.0116,1.27,2.4
C=C(C)C1CN([C@H](CO)c2ccccc2)C(=O)/C1=C\c1ccccc1 (stereo not given in full),0.719,-0.316,-0.492,-0.921 (inactive),0.716,0.22,0.0508,0.276,0.48,1.29,-0.165,-1.56,0.241,-0.565,-0.754,-0.144,-0.289,0.172,0.189,-0.173
CCc1cccc(NC(=O)O[C@H]2[C@H](OC(=O)Nc3ccccc3-c3ccccc3)[C@H](OC(=O)Nc3ccccc3-c3ccccc3)[C@@H](OC)O[C@@H]2CO)c1,0.477,0.632,0.444,1.93 (inactive),1.45,1.34,0.851,1.31,0.635,0.838,1.42,-1.95,0.588,1.44,-0.301,0.179,0.0796,-0.318,1.81,1.29
CN1C(=O)C2C=CC(C(O)c3cccs3)N(N(c3ccccc3)c3ccccc3)C2C1=O (stereo not given),0.82,0.0508,0.66,2.04 (inactive),0.347,0.347,-0.665,0.602,-0.351,1.27,1.28,0.053,-0.632,1.07,0.831,0.143,0.131,-0.267,0.713,1.79
O=C(O)C1=CC[C@H]2C(=O)N(c3ccccc3)C(=O)[C@@H]12,0.767,0.45,0.682,0.727 (inactive),0.855,1.04,0.325,1.11,0.0793,1.23,1.37,0.49,0.412,0.661,-0.388,0.155,0.369,0.883,0.769,0.955
C=CCNC(=O)[C@@H]1[C@H]2C(=O)O[C@H](c3ccccc3)[C@H](c3ccccc3)N2[C@H](c2ccc(OCCO)cc2)[C@@]12C(=O)Nc1ccc(C#CCNC(N)=O)cc12,1.05,-0.123,0.584,-0.0958 (inactive),-0.385,-0.402,-1.13,0.16,-0.456,1.31,1.24,-0.658,-0.463,1.47,0.472,-0.0051,-0.349,-0.361,0.0307,0.782
COc1c(C)cc(-c2cc3c(c(CCc4ccccc4)n2)[Si](C(C)C)(C(C)C)O[C@H]3c2ccccc2)cc1C,0.994,-0.137,-0.169,-1.48 (inactive),-0.168,-0.914,-0.275,-0.257,-0.204,-0.0185,-0.52,-3.84,-0.124,0.261,0.502,0.0136,0.0008,0.0225,-0.445,-0.176
N#Cc1ccc(NN2C(C(O)c3ccc(B(O)O)cc3)C=CC3CN(c4ccccc4)C(=O)C32)cc1 (stereo not given),0.35,0.0933,0.584,0.441 (inactive),-0.792,-0.824,-0.533,-0.172,-0.445,0.462,-0.664,0.277,-0.193,0.0251,-0.408,-0.144,-0.237,-0.196,0.11,-0.0348
COC(=O)[C@@]1(Cc2ccc(F)cc2)[C@H]2c3cc(C(=O)N4CCCC4)n(C[C@H](O)CO)c3C[C@H]2CN1C(=O)c1ccccc1,0.543,1.48,0.609,0.749 (inactive),0.0396,0.094,-0.0057,0.111,0.145,0.549,0.0716,-0.948,-0.358,2.69,1.27,0.429,1.41,2.28,2.35,0.185
